An excerpt weighted towards active compounds, which were near 1.9% of everything screened.
MEX-5 binding: C. elegans MEX-5 TCR-2 RNA binding activity. Q9XUB2. MEX-5/FITC-TCR2 RNA binding, fluorescence polarization; hits give low values. activity score (negative = inhibition of binding), % at 10 µM. actives 0.38% (n = 300,000). AID 1832;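 active = inhibition past about -25% in most replicates, and total fluorescence under double the plate's negative control median, limit read from the data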;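 note: 0% = DMSO and -100% = 5 µM competing unlabeled TCR2 RNA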
CR mimetic SO: caloric restriction mimetics inhibiting age-related superoxide in yeast | S. cerevisiae aged cells, superoxide DHE fluorescence; hits give low values | actives 0.18% (n = 330,000) | AID 2690 | superoxide response (% of plate mean), % at 10 µM;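 active = superoxide response under a set limit, about three screen SD below normal, cut at about 65% in these data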;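 note: yeast aged for seven days with compound at 30 °C before DHE staining; 100% = average MFI of all compound-treated wells on the plate with controls excluded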
Bcl-xL primary: inhibitors of human Bcl-xL; GST-Bcl-xL / FITC-Bim BH3 peptide fluorescence polarization; inhibition, % at 10.9 µM; actives 0.7% (n = 320,000); AID 2129;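 active = inhibition above the mean of all tested compounds plus 3 SD, cutoff set per campaign, cut at about 30% in these data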;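 note: 0% = DMSO wells and 100% = unlabeled Bim-BH3 peptide competitor; inhibitors lower millipolarization by displacing the labeled peptide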
GLD-1 RNA inh: GLD-1-TGE RNA interaction inhibition (C. elegans) | actives 0.44% (n = 320,000) | AID 2280 | inhibition, % at 5.96 µM | purified GLD-1 + fluorescein TGE RNA, fluorescence polarization;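 active = percent inhibition above a per-plate cutoff, the plate mean of test compounds plus 3 SD, cut at about 30% in these data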;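 note: 0% = DMSO wells with GLD-1 and probe and 100% = wells lacking GLD-1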
MCL1-BIM inh: MCL1-BIM-BH3 interaction inhibition (human) | GST-MCL1 / FITC-Bim-BH3 fluorescence polarization | inhibition, % at 10.9 µM | actives 0.68% (n = 320,000) | AID 2057;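 active = inhibition above the mean inhibition of all tested compounds plus 3 SD, set per campaign, cut at about 40% in these data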;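 note: 0% = DMSO wells and 100% = unlabeled Bim-BH3 peptide control; higher means more loss of mP so more displacement of Bim peptide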
LANA-H2A inh: blocks KSHV LANA binding to histone H2A/H2B. cell-free LANA-H2A/H2B peptide, fluorescence polarization. inhibition, % (concentration not given with the values). actives 0.6% (n = 320,000). AID 2629; in the data active = inhibition mostly above about 10%, no sharp cut-off; inactive = mostly below about 6.7%
Target sequence (Q9QR71 whole entry, looked up): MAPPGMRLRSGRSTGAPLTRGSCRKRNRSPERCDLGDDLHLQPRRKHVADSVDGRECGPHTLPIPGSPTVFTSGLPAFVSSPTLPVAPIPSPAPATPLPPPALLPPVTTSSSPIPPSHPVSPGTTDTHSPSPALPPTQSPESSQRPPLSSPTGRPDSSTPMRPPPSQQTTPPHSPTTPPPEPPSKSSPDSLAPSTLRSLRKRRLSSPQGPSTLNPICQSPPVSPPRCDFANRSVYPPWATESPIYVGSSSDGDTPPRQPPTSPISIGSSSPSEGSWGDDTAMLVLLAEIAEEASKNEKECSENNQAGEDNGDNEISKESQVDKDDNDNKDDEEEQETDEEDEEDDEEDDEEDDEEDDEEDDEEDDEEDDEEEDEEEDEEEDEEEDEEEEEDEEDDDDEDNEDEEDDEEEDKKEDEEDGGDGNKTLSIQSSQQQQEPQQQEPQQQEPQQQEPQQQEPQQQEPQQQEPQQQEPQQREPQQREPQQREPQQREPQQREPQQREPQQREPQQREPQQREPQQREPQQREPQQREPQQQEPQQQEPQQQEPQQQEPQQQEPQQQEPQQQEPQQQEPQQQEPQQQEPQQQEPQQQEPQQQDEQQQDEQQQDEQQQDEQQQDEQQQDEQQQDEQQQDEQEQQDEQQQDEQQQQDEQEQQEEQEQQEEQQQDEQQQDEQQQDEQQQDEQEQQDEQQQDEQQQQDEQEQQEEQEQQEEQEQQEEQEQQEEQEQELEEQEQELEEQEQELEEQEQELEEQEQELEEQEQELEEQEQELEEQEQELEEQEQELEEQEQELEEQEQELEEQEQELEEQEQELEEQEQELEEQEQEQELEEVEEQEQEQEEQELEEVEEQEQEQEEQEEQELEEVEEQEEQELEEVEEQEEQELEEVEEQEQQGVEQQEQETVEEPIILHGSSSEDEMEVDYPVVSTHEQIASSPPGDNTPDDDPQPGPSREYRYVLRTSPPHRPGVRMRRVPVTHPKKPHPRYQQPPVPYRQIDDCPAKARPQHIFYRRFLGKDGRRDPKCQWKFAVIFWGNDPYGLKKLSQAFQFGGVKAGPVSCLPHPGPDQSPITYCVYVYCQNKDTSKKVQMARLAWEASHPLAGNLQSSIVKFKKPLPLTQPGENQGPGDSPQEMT
* hit, by the source's call; · = no result given; ! = repeats disagree.

SMILES	MEX-5 binding	CR mimetic SO	Bcl-xL primary	GLD-1 RNA inh	MCL1-BIM inh	LANA-H2A inh
Cc1cccn2c(=O)c3cc(C(=O)NC(C)C)c(=N)n(Cc4ccncc4)c3nc12	-18	96	1	-2	2	-1
Cc1ccc(C)c(OCCC(=O)N2CCN(S(=O)(=O)c3cc(C)ccc3C)CC2)c1	2	108	7	10	8	-2
C=CC1=C2C=C(C3CC3)N(CCCN(CC)CC)C=C2C(=O)C(C)(OC(=O)c2ccco2)C1=O (stereo unspecified)	-8	91	41*	15	39	-5
Cc1ccccc1CN1CCN(CC(=O)NCc2ccccc2)CC1	0	99	6	6	10	21*
O=C1c2cccc3cccc(c23)C(=O)N1CCc1ccccc1	0	92	6	-6	0	2
CC1CCCC(NS(=O)(=O)c2ccc3c(c2)OCCO3)C1C (stereo unspecified)	2	105	2	-3	4	5
Oc1c(Cl)cc(Cl)cc1Sc1cc(Cl)cc(Cl)c1O	-4	92	20	-2	53*	-1
C[C@@H]1O[C@@H](O[C@H]2[C@H](O)[C@@H](O)[C@H](Oc3c(-c4ccc(O)cc4)oc4cc(O)cc(O)c4c3=O)O[C@@H]2CO)[C@H](O)[C@H](O)[C@H]1O	·	110	·	2	·	-4
CC(=O)Nc1cccc(C(=O)NNC(=O)c2n[nH]c(=O)c3ccccc23)c1	·	94	3	2	-4	3
CCOc1ccccc1C1C(C(N)=O)=C(C)Nc2nc(CCCO)nn21 (stereo unspecified)	2	109	1	1	7	3
COC(=O)c1cc2n(n1)CCN(Cc1ccc(C)cc1)C2=O	0	101	-5	1	4	-1
COc1ccc(S(=O)(=O)N2CCOCC2)cc1NC(=O)CNC(=O)c1cccs1	·	93	4	9	-2	2
CCc1ccccc1NC(=O)CSc1nnc(C2CC2)n1CC1CCCO1 (stereo unspecified)	1	129	6	-5	5	19*
CC(=O)c1ccc2c(c1)C1C=CCC1C(c1ccc(S(=O)(=O)N3CCOCC3)cc1)N2 (stereo unspecified)	·	94	22	-1	10	1
COc1ccc(/C=C2\OC(=S)N(C)C2=O)cc1	1	91	4	1	5	5
CC(=O)c1ccc(S(=O)(=O)NCCCC(=O)N(C)Cc2ccc3c(c2)OCO3)cc1	·	74	3	8	-1	1
O=C(COC(=O)Cc1c[nH]c2ccccc12)Nc1cccc2ccccc12	1	99	3	6	2	14*
CN(C)/C=N/n1cnc2ccccc2c1=O	1	100	34*	0	1	3
CC1CC1C(=O)OCC(=O)Nc1ccccc1Oc1ccccc1 (stereo unspecified)	-4	84	4	-1	10	35*
Cc1cccn2c(=O)c3cc(C(=O)NCc4ccco4)c(=N)n(C4CCCC4)c3nc12	-9	130	34*	18	34	3
C=CCN1C(=O)/C(=C2\SC(N3CCOCC3)=NC2=O)c2cc(Br)ccc21	-1	100	3	5	2	19*
Oc1ccc(-c2cn3ccccc3n2)cc1	-3	105	-2	-1	-3	-2
O=C(NNC(=O)c1ccccc1[N+](=O)[O-])c1cnccn1	-65*	123	0	5	2	-1
Cc1ccc2c(C)c(C(=O)N3CCN(c4ncccn4)CC3)oc2c1C	-1	·	·	·	·	·
COc1ccccc1C(C)NC(=O)c1ccc(NC(=O)CC2SC(N3CCCC3)=NC2=O)cc1 (stereo unspecified)	·	88	3	-3	7	·
SMILES	MEX-5 binding	CR mimetic SO	Bcl-xL primary	GLD-1 RNA inh	MCL1-BIM inh	LANA-H2A inh
O=C(c1ccccc1)[C@@H]1[C@@H](C(=O)c2ccc(F)cc2)[C@@]2(C(=O)Nc3ccccc32)[C@H]2c3ccccc3C=CN12	1	100	33*	25	28	13
COc1cc(NC(=O)c2ccccc2Cl)c2ncccc2c1	2	87	8	5	5	-2
COc1ccc(O)c(/C=N/NC(=S)Nc2cccc(S(=O)(=O)N(C)C)c2)c1	0	88	8	-8	9	-3
CCC(C)[C@@H](N)C(=O)N/N=C/c1cccc2nccnc12 (stereo partly specified)	-41*	94	9	5	16	-2
Nc1nc(-c2ccccc2)[nH]c(=O)c1N	-26*	100	12	18	12	2
CC(C)NC(=S)NC1(C)CCS(=O)(=O)C1 (stereo unspecified)	1	102	-1	1	-5	-4
O=C(C1CCCN(S(=O)(=O)c2cccc3cccnc23)C1)N1CCN(c2ccc(F)cc2)CC1 (stereo unspecified)	-1	106	12	19	21	25*
Cc1ccc(NC(=O)C(c2ccccc2)N2CCN(CC(=O)N3CCOCC3)CC2)cc1Cl (stereo unspecified)	·	99	-4	-1	-16	2
COCCN1CCn2c(nc3cc(NC(=O)NC4CCCCC4)ccc32)C1	·	96	33*	5	35	2
O=C(Nc1ccccc1)c1ccccc1CCc1ccccc1	1	89	2	5	-2	23*
CN1CCN(C2=C(Cl)C(=O)N(C3CCCCC3)C2=O)CC1	-2	93	24	18	29	2
COc1ccc(F)cc1S(=O)(=O)NC1CCCC1	-2	108	0	0	2	82*
C#CCOCCOCCOCCNc1nc(N2CCN(C(=O)CCCCCCCCCCNC(=O)[C@H](CO)n3cc(CCCSC)nn3)CC2)nc(N2CCN(C(=O)CCCCCCCCCCNC(=O)[C@@H]([C@H](C)O)n3cc(C)nn3)CC2)n1	·	91	3	0	-15	0
CN(C)S(=O)(=O)c1cc(NC(=O)CN2CCc3ccccc32)ccc1Cl	-8	102	45*	24	45*	3
NS(=O)(=O)c1ccc(CCNC(=O)COC(=O)CCc2c[nH]c3ccccc23)cc1	·	110	·	3	·	-3
COC(=O)/C(C#N)=C/c1c(N2CCN(c3cccc(Cl)c3)CC2)nc2c(C)cccn2c1=O	-3	113	19	8	19	1
C[C@@H]1O[C@@H](OC2C(O)C(OCCc3ccc(O)c(O)c3)OC(CO)C2OC(=O)/C=C/c2ccc(O)c(O)c2)[C@H](O)[C@H](O)[C@H]1O (stereo partly specified)	-46*	112	17	8	39	7
O=C1c2ccccc2C(=O)C1(O)O	·	108	6	0	4	30*
CC(=O)Nc1ccc2ccccc2c1	-3	99	0	3	0	1
CCCCN1C(=O)/C(=C2/Sc3ccccc3N2C)S/C1=N\c1ncn[nH]1	-69*	131	-33	-41	-39	9
Cc1ccc(N/C=C2/Sc3ccccc3NC2=O)cc1	-54*	104	5	-61	5	-8
